Activity calls are given as the source filed them.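 How the source made its calls, unless noted: active means signal rise over 3 SD above mean of control wells given weak agonist, in both repeats and first screen; inactive means the rest.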
System: TRPC4 (mouse), co-expressed with 5HT1a in HEK293
Test: calcium flux potentiators in TRPC4/5HT1a cells, confirmation, counter-screen for TRPC4 potentiator project, cell-based, second counter screen, HEK293 TRPC4/5HT1a, Fluo-4 (AID 434979)
Conditions: Fluo-4 calcium flux, at 10 µM, serotonin added at its EC20 dose

SMILES	outcome
CN(C)C(CNC(=O)c1oc2ccccc2c1CSc1ncn[nH]1)c1ccco1 (stereo not drawn)	inactive
Cc1nn(-c2ccccc2)c(Cl)c1CN(C(=O)CCl)c1ccc(Cl)cc1	inactive
COc1ccccc1N1CCc2c(C)nc3c(OC)cccc3c21	inactive
Cc1cc(CN2CCCC(C(=O)Nc3ccc(-c4nc5ccccc5[nH]4)cc3)C2)n[nH]1 (stereo not drawn)	inactive
CCCCNCC1C(Oc2ccc(Cl)cc2)C(=O)N1c1ccccc1C (stereo not drawn)	inactive
O=C1COc2ccc(N3C(=O)C=CC3=O)cc2N1	inactive
Cc1nc2scc(-c3ccccc3)c2c(=O)n1N=C1C=CC(=O)C=C1	inactive
CCOC(=O)C1=NN(c2ccccc2C)C2=NC(C)=C(C(=O)OC)C(c3cccc(OC)c3)N12 (stereo not drawn)	inactive
N/C(Cc1cccc2ccccc12)=N\OC(=O)c1cccs1	inactive
CCCSc1nc(N)nc(-c2cccs2)c1C#N	inactive
Cc1ccc(NC(=O)c2cc(N3C(=O)C=CC3=O)ccc2N2CCOCC2)cc1	inactive
Cc1ccc(NC(=O)CNc2ccccc2CN(C)C2CCCCC2)cc1	inactive
CC1(C)CC(NC(=O)c2cc(COc3cccc(C(F)(F)F)c3)on2)CCO1 (stereo not drawn)	inactive
COc1ccc(C2=NN(C(=O)c3ccccc3)C(c3ccc(OC)c(OC)c3)C2)c(O)c1 (stereo not drawn)	inactive
CCCn1nc([N+](=O)[O-])c(C(C#N)c2nc3ccccc3o2)c(Cl)c1=O (stereo not drawn)	inactive
COc1ccc(C(CNc2ccc(C(F)(F)F)cn2)N(C)C)cc1OC (stereo not drawn)	inactive
COc1cccc(C2=NN(C(=O)c3ccco3)C(c3ccco3)C2)c1 (stereo not drawn)	inactive
c1ccc(Cn2c(NCc3ccco3)nc3ccccc32)cc1	inactive
CC(=O)c1ccc2c(c1)N(C)c1ccccc1S2	inactive
CCOC(=O)C1CCN(CC(O)COc2ccc(C(C)(C)C)cc2)CC1 (stereo not drawn)	inactive

SMILES	outcome
CC(C)C1=Nc2cccc3cccc(c23)N1	inactive
Cc1cccc2nc(CSc3ccc(Cl)cc3)cn12	inactive
O=C(NC1CCCCC1)N1CCN(C(c2ccccc2)c2ccccc2)CC1	inactive
COc1cc(CNC2CCCC2)c(Br)cc1OCc1ccccc1	inactive
COc1ccc(Nc2cc(C)nc3ccc(OC)cc23)cc1	inactive
Cc1ccc(NC(=S)N(CCCN(C)C)Cc2cc3cc4c(cc3[nH]c2=O)OCO4)c(C)c1	inactive
COc1ccc(CN2CCN(Cc3ccc(C(F)(F)F)cc3)CC2)c(OC)c1	inactive
Cn1cc(CNCC2CCCO2)c(-c2ccc(Oc3ccccc3)cc2)n1 (stereo not drawn)	inactive
CCCCCCCCCCCCOC(=O)C[N+](C)(C)C	inactive
CN(C)CCCN(C(=O)c1ccc(S(=O)(=O)N2CCCC2)cc1)c1nc2c(F)cc(F)cc2s1	inactive
C=C(c1ccc(O)cc1)c1ccc(O)cc1	inactive
C/C(N)=C(/C#N)C(=O)COC(=O)CC12CC3CC(CC(C3)C1)C2	inactive
Cc1cccc2cc(CN(CCCN(C)C)C(=S)NCCc3ccccc3)c(=O)[nH]c12	inactive
Nc1cc(C(F)(F)F)ccc1Nc1ccccc1	inactive
CCC(C)NC(C(=O)Nc1ccc(Cl)c([N+](=O)[O-])c1)c1ccccc1 (stereo not drawn)	inactive
COCCn1c(SCc2cccc([N+](=O)[O-])c2)nc2ccccc2c1=O	inactive
O=C(Nc1cccc(Cl)c1)N1CCN2C(=O)c3ccccc3C12c1ccccc1 (stereo not drawn)	inactive
CC(C)n1c(NCc2c[nH]c3ccccc23)nc2ccccc21	inactive
Cc1nn(-c2ccccc2)c2[nH]c(C(F)(F)F)cc(=O)c12	inactive

System: not listed separately
Test: calcium flux activation in mu-opioid HEK293 cells, confirmation, counter-screen for TRPC4 activator project, cell-based, HEK293 mu-opioid receptor line (AID 449723;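 active means hit in primary screen, with calcium signal over 5 SD above buffer well mean in both duplicates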;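 further: counter screen cells carry the mu-opioid receptor alone and lack TRPC4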)
Conditions: Fluo-4 calcium fluorescence, at 10 µM

SMILES	outcome
CN(C)C(CNC(=O)c1oc2ccccc2c1CSc1ncn[nH]1)c1ccco1 (stereo not drawn)	inactive
Cc1nn(-c2ccccc2)c(Cl)c1CN(C(=O)CCl)c1ccc(Cl)cc1	inactive
COc1ccccc1N1CCc2c(C)nc3c(OC)cccc3c21	inactive
Cc1cc(CN2CCCC(C(=O)Nc3ccc(-c4nc5ccccc5[nH]4)cc3)C2)n[nH]1 (stereo not drawn)	inactive
CCCCNCC1C(Oc2ccc(Cl)cc2)C(=O)N1c1ccccc1C (stereo not drawn)	inactive
O=C1COc2ccc(N3C(=O)C=CC3=O)cc2N1	inactive
Cc1nc2scc(-c3ccccc3)c2c(=O)n1N=C1C=CC(=O)C=C1	inactive
CCOC(=O)C1=NN(c2ccccc2C)C2=NC(C)=C(C(=O)OC)C(c3cccc(OC)c3)N12 (stereo not drawn)	inactive
N/C(Cc1cccc2ccccc12)=N\OC(=O)c1cccs1	inactive
CCCSc1nc(N)nc(-c2cccs2)c1C#N	inactive
Cc1ccc(NC(=O)c2cc(N3C(=O)C=CC3=O)ccc2N2CCOCC2)cc1	inactive
Cc1ccc(NC(=O)CNc2ccccc2CN(C)C2CCCCC2)cc1	inactive
CC1(C)CC(NC(=O)c2cc(COc3cccc(C(F)(F)F)c3)on2)CCO1 (stereo not drawn)	inactive
COc1ccc(C2=NN(C(=O)c3ccccc3)C(c3ccc(OC)c(OC)c3)C2)c(O)c1 (stereo not drawn)	inactive
CCCn1nc([N+](=O)[O-])c(C(C#N)c2nc3ccccc3o2)c(Cl)c1=O (stereo not drawn)	inactive
COc1ccc(C(CNc2ccc(C(F)(F)F)cn2)N(C)C)cc1OC (stereo not drawn)	inactive
COc1cccc(C2=NN(C(=O)c3ccco3)C(c3ccco3)C2)c1 (stereo not drawn)	inactive
c1ccc(Cn2c(NCc3ccco3)nc3ccccc32)cc1	inactive
CC(=O)c1ccc2c(c1)N(C)c1ccccc1S2	inactive
CCOC(=O)C1CCN(CC(O)COc2ccc(C(C)(C)C)cc2)CC1 (stereo not drawn)	inactive

SMILES	outcome
CC(C)C1=Nc2cccc3cccc(c23)N1	inactive
Cc1cccc2nc(CSc3ccc(Cl)cc3)cn12	inactive
O=C(NC1CCCCC1)N1CCN(C(c2ccccc2)c2ccccc2)CC1	inactive
COc1cc(CNC2CCCC2)c(Br)cc1OCc1ccccc1	inactive
COc1ccc(Nc2cc(C)nc3ccc(OC)cc23)cc1	inactive
Cc1ccc(NC(=S)N(CCCN(C)C)Cc2cc3cc4c(cc3[nH]c2=O)OCO4)c(C)c1	inactive
COc1ccc(CN2CCN(Cc3ccc(C(F)(F)F)cc3)CC2)c(OC)c1	inactive
Cn1cc(CNCC2CCCO2)c(-c2ccc(Oc3ccccc3)cc2)n1 (stereo not drawn)	inactive
CCCCCCCCCCCCOC(=O)C[N+](C)(C)C	inactive
CN(C)CCCN(C(=O)c1ccc(S(=O)(=O)N2CCCC2)cc1)c1nc2c(F)cc(F)cc2s1	inactive
C=C(c1ccc(O)cc1)c1ccc(O)cc1	inactive
C/C(N)=C(/C#N)C(=O)COC(=O)CC12CC3CC(CC(C3)C1)C2	inactive
Cc1cccc2cc(CN(CCCN(C)C)C(=S)NCCc3ccccc3)c(=O)[nH]c12	inactive
Nc1cc(C(F)(F)F)ccc1Nc1ccccc1	inactive
CCC(C)NC(C(=O)Nc1ccc(Cl)c([N+](=O)[O-])c1)c1ccccc1 (stereo not drawn)	inactive
COCCn1c(SCc2cccc([N+](=O)[O-])c2)nc2ccccc2c1=O	inactive
O=C(Nc1cccc(Cl)c1)N1CCN2C(=O)c3ccccc3C12c1ccccc1 (stereo not drawn)	inactive
CC(C)n1c(NCc2c[nH]c3ccccc23)nc2ccccc21	inactive
Cc1nn(-c2ccccc2)c2[nH]c(C(F)(F)F)cc(=O)c12	inactive

Source: PubChem BioAssay
